Data taken from the supplement of paper PMC9694430.
“And” between values parts separate entries of the source, which are not always exact repeats. Equal entries are not always repeated.

Legend:
Assay in all cases: thermal shift delta Tm vs DMSO control; higher = stronger stabilization (binding)
Conditions in all cases: 12.5 µM; protein concentration 2 µM
LOC_OS02G45750-cb003 = system: LOC_OS02G45750-cb003
In short: (§1)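 The melting temperature shift given here is a triplicate mean, measured against protein that received only DMSO. Melting temperatures came from Boltzmann fits of differential scanning fluorimetry data on E. coli-expressed, purified rice kinase domain constructs. Each 19.5 μl well contained 2 μM kinase, 100 mM potassium phosphate pH 7.5, 150 mM NaCl, 10% glycerol, 5 × SYPRO Orange and compound in DMSO. Plates were scanned from 25°C to 95°C at 0.05°C/s.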

LOC_OS02G54510-cb004 = system: LOC_OS02G54510-cb004
In short: as §1

LOC_OS03G04050-cb001 = system: LOC_OS03G04050-cb001
In short: as §1

LOC_OS03G12390-cb001 = system: LOC_OS03G12390-cb001
In short: as §1

LOC_OS03G27990-cb004 = system: LOC_OS03G27990-cb004
In short: as §1

LOC_OS03G50450-cb001 = system: LOC_OS03G50450-cb001
In short: as §1

LOC_OS03G50810-cb003 = system: LOC_OS03G50810-cb003
In short: as §1

LOC_OS04G35114-cb001 = system: LOC_OS04G35114-cb001
In short: as §1

LOC_OS04G38480-cb003 = system: T1, LOC_OS04G38480-cb003
T1 sequence (whole entry): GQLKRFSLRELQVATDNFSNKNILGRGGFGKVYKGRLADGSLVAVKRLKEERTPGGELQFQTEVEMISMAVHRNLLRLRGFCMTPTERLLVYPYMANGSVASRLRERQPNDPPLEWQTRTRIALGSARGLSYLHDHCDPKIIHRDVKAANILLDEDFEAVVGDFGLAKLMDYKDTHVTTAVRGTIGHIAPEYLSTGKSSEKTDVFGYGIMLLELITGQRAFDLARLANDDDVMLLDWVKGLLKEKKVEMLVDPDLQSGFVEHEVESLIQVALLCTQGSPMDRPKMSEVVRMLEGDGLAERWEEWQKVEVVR
In short: as §1

LOC_OS04G41100-cb001 = system: T2, LOC_OS04G41100-cb001
T2 sequence (whole entry): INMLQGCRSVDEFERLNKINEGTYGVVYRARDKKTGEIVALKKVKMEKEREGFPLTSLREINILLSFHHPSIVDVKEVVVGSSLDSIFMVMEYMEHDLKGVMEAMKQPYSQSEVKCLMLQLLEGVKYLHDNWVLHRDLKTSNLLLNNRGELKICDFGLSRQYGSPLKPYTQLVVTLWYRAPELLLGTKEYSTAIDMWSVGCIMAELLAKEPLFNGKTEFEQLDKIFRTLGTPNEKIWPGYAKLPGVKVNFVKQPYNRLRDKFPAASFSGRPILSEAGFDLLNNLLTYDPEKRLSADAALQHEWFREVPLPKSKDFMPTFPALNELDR
In short: as §1

LOC_OS04G57630-cb004 = system: LOC_OS04G57630-cb004
In short: as §1

LOC_OS05G07850-cb002 = system: LOC_OS05G07850-cb002
In short: as §1

LOC_OS05G16824-cb004 = system: LOC_OS05G16824-cb004
In short: as §1

LOC_OS05G28520-cb001 = system: LOC_OS05G28520-cb001
In short: as §1

LOC_OS05G30820-cb001 = system: LOC_OS05G30820-cb001
In short: as §1

LOC_OS05G43570-cb004 = system: LOC_OS05G43570-cb004
In short: as §1

LOC_OS06G16330-cb003 = system: LOC_OS06G16330-cb003
In short: as §1

LOC_OS06G22820-cb001 = system: T3, LOC_OS06G22820-cb001
T3 sequence (whole entry): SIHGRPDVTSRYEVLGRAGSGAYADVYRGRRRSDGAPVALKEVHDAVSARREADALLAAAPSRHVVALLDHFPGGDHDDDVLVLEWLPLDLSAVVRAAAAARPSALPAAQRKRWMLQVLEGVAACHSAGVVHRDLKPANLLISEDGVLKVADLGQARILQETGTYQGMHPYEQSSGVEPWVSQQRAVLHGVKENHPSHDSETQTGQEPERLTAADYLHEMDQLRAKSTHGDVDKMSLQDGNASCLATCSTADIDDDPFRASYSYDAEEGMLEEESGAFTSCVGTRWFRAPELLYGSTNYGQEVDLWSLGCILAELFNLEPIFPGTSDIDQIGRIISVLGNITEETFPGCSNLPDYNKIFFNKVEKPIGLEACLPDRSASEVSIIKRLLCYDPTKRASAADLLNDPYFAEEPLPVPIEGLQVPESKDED
In short: as §1

LOC_OS07G06570-cb004 = system: LOC_OS07G06570-cb004
In short: as §1

LOC_OS07G07230-cb001 = system: LOC_OS07G07230-cb001
In short: as §1

Chain of LOC_OS06G16330-cb003 (as listed by the source): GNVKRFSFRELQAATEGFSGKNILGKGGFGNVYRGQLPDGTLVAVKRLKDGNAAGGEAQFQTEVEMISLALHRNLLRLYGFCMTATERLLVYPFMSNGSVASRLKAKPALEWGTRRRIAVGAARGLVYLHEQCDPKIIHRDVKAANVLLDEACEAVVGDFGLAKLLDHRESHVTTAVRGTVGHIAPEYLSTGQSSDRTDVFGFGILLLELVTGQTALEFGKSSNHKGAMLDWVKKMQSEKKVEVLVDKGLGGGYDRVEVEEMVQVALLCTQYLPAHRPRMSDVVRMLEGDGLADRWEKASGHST

| Structure (SMILES) | thermal shift delta Tm (LOC_OS02G45750-cb003) | thermal shift delta Tm (LOC_OS02G54510-cb004) | thermal shift delta Tm (LOC_OS03G04050-cb001) | thermal shift delta Tm (LOC_OS03G12390-cb001) | thermal shift delta Tm (LOC_OS03G27990-cb004) | thermal shift delta Tm (LOC_OS03G50450-cb001) | thermal shift delta Tm (LOC_OS03G50810-cb003) | thermal shift delta Tm (LOC_OS04G35114-cb001) | thermal shift delta Tm (LOC_OS04G38480-cb003) | thermal shift delta Tm (LOC_OS04G41100-cb001) | thermal shift delta Tm (LOC_OS04G57630-cb004) | thermal shift delta Tm (LOC_OS05G07850-cb002) | thermal shift delta Tm (LOC_OS05G16824-cb004) | thermal shift delta Tm (LOC_OS05G28520-cb001) | thermal shift delta Tm (LOC_OS05G30820-cb001) | thermal shift delta Tm (LOC_OS05G43570-cb004) | thermal shift delta Tm (LOC_OS06G16330-cb003) | thermal shift delta Tm (LOC_OS06G22820-cb001) | thermal shift delta Tm (LOC_OS07G06570-cb004) | thermal shift delta Tm (LOC_OS07G07230-cb001) |
| --- | --- | --- | --- | --- | --- | --- | --- | --- | --- | --- | --- | --- | --- | --- | --- | --- | --- | --- | --- | --- |
| O=c1cc(N2CCOCC2)oc2c(-c3ccccc3)cccc12 | 0.29 °C | 0 °C | 0.47 °C | 0.68 °C | -0.02 °C | 0.21 °C | 0.41 °C | 0.16 °C | 0.52 °C | 0.8 °C | 0.2 °C | 1.02 °C | 0.85 °C | 0.91 °C | 0.41 °C | 0.98 °C | 0.37 °C | 1.05 °C | 0.89 °C | -0.39 °C |
| COc1cccc(-c2cc(=O)c3ccccc3o2)c1N | -0.15 °C | 0.15 °C | 0.23 °C | 0.21 °C | 0.01 °C | 0.16 °C | 0.04 °C | 0.26 °C | -0.06 °C | 0.2 °C | -0.72 °C | 0.19 °C | -2.84 °C | 0.24 °C | 0.41 °C | 0.15 °C | -0.2 °C | 0.44 °C | 0.29 °C | 0.35 °C |
| Nc1[nH]nc2nnc(-c3c(-c4ccccc4)nn4ccccc34)cc12 | 1.41 °C | 0.54 °C | 0.66 °C | 1.36 °C | 0.56 °C | 1.03 °C | 0.41 °C | 1.11 °C | 0.15 °C | 0.75 °C | 0.25 °C | 2.77 °C | 2.12 °C | 0.56 °C | 0.84 °C | 0.89 °C | 1.11 °C | 0.39 °C | 0.46 °C | 0.64 °C |
| CCc1cccc(CC)c1NC(=O)N1Cc2[nH]nc(NC(=O)c3ccc(N4CCN(C)CC4)cc3)c2C1 | 2.47 °C | 0.46 °C | 0.29 °C | 4.75 °C | 0.09 °C | 0.27 °C | 2.53 °C | 4.67 °C | 0.61 °C | 0.62 °C | 0.89 °C | 5.74 °C | 1.16 °C | 0.11 °C | 0.78 °C | 0.47 °C | 2.93 °C | 1.47 °C | 1.26 °C | 0.12 °C |
| COc1cc2ncnc(Nc3ccc(Oc4ccccc4)cc3C)c2cc1OC | 1.39 °C | 0.53 °C | 0.35 °C | -0.19 °C | 0.39 °C | 0.77 °C | 0.51 °C | 4.14 °C | 1.19 °C | -0.13 °C | 0.31 °C | 8.78 °C | -9.65 °C | 0.23 °C | 0.05 °C | -0.01 °C | 2.86 °C | 0.95 °C | 1.5 °C | 0.54 °C |
| CC#CC(=O)Nc1ccc2ncnc(Nc3cccc(Br)c3)c2c1 | -0.66 °C | 0.79 °C | 0.48 °C | 0.54 °C | 0.39 °C | -0.04 °C | 1.24 °C | 3.68 °C | 1.41 °C | 0.03 °C | 1.19 °C | 9.9 °C | -2.35 °C | 0.85 °C | 0.66 °C | 0.95 °C | 3.13 °C | 0.56 °C | 1.04 °C | 0.05 °C |
| COC(=O)Nc1ccc(-c2nc(N3CCOCC3)c3cnn(C4CCN(C(=O)OC)CC4)c3n2)cc1 | 0 °C | -0.07 °C | 0.1 °C | 0.08 °C | -0.05 °C | 0.08 °C | 0.17 °C | 0.06 °C | 0.81 °C | 0.47 °C | 0.06 °C | 0.49 °C | -0.54 °C | -0.26 °C | 0.57 °C | 0.65 °C | -0.2 °C | 0.4 °C | 0.99 °C | -0.41 °C |
| CC(C)NC(=O)C1CCC(n2c(NC(=O)c3ccc(F)cc3)nc3ccc(CN4CCC(C(C)(C)O)CC4)cc32)CC1 (stereo not given) [Belizatinib (TSR-011)] | 1.72 °C | 1.61 °C | 0.67 °C | 6.22 °C | 1.09 °C | 0.85 °C | 3.76 °C | 6.28 °C | 1.98 °C | 0.49 °C | 6.67 °C | 8.98 °C | 13 °C | 4.12 °C | 0.47 °C | 0.09 °C | 4.55 °C | 0.48 °C | 1.37 °C | 0.49 °C |
| N#Cc1c(NC(=O)c2cccc3ccccc23)sc2c1CCCC2 [JNK Inhibitor IX] | 0.59 °C | -0.12 °C | 0.41 °C | -0.14 °C | 0.23 °C | 0.19 °C | 0.38 °C | 0.53 °C | 1.73 °C | 0.46 °C | 0.22 °C | 0.04 °C | -1.1 °C | 0.77 °C | 0.43 °C | 0.27 °C | -0.09 °C | 0.6 °C | 0.83 °C | 0.4 °C |
| CN(c1ncccc1CNc1nc(Nc2ccc3c(c2)CC(=O)N3)ncc1C(F)(F)F)S(C)(=O)=O | 6.83 °C and 7.06 °C | 1.05 °C and 1.09 °C | 0.54 °C and 0.38 °C | 3.95 °C and 4.88 °C | 2.23 °C and 2.44 °C | 2.36 °C and 2.48 °C | 3.64 °C and 4.1 °C | 4.17 °C and 4.61 °C | 1.77 °C and 2.12 °C | 1.82 °C and 1.92 °C | 1.44 °C and 2.05 °C | 8.97 °C and 9.58 °C | 9.12 °C and 9.67 °C | 0.98 °C and 1.52 °C | 4.26 °C and 3.92 °C | 0.77 °C and 0.58 °C | 4.21 °C and 5.5 °C | -0.01 °C and -0.19 °C | 0.81 °C and 1.35 °C | 0.45 °C and 0.44 °C |
| CC(C)(C)NC(=O)c1cncn1C1CCN(c2ccc(-c3nnc(C(F)(F)F)o3)cn2)CC1 | 0.9 °C | 0.27 °C | 0.48 °C | -0.08 °C | 0.32 °C | 0.7 °C | 0.36 °C | -0.3 °C | 1.43 °C | 0.3 °C | -0.11 °C | 0.05 °C | 0.92 °C | -0.42 °C | 0.02 °C | -0.06 °C | -0.23 °C | 0.29 °C | 1.08 °C | 0.57 °C |
| C#Cc1cccc(Nc2ncnc3cc(OCCOC)c(OCCO)cc23)c1 | 3.92 °C | 0.67 °C | 0.26 °C | 2.39 °C | 0.08 °C | 0.13 °C | 0.83 °C | 6.33 °C | 1.21 °C | 0.13 °C | 0.14 °C | 8.23 °C | 0.76 °C | -0.52 °C | 0.4 °C | 0.13 °C | 3.5 °C | 0.25 °C | 0.7 °C | -0.14 °C |
